Hits are enriched below; roughly 1.1% of the tested compounds scored in any of these assays.
LmPK inh: LmPK (Leishmania mexicana) enzyme inhibition | purified LmPK, Kinase-Glo ATP luminescence, 1 h | Potency, µM (top dose mostly 57.5 µM), inactives show at the top dose activity change, negative = inhibition, most hits filed as inhibitors | actives 0.37% (n = 290,000) | Q27686; also: % is scaled to controls: 0 for no effect and ±100 for the full control effect
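Pyruvate kinase activity monitored as ATP production (luciferase luminescence). Conditions: 0.1 nM enzyme, 0.5 mM PEP, 0.1 mM ADP, 1 h, RT; normalized against uninhibited and no-enzyme wells.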
RE007 growth inh: less growth of the S. pombe RE007 Vpr strain; Potency, µM (series often up to 92.2 µM), inactives show at the highest dose activity change, negative = less growth, most hits filed as inhibitors; actives 0.21% (n = 360,000); S. pombe RE007 Vpr strain, BacTiter-Glo ATP luminescence, 24 h; active = well fitted falling curve with a large enough effect; inconclusive = small, poorly fitted or top-dose-only effect; inactive = no such curve, though single readings can be large or run the other way; also: % is scaled to controls: 0 for no effect and ±100 for the full control effect; nearly all actives have a fitted effect of over 50% in size
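Fission yeast RE007 carrying one integrated HIV-1 vpr copy, seeded at OD 0.01 in PMG+AL medium with 23 nL pinned compound. Grown 24 h at 30 degrees; viability read by BacTiter-Glo luminescence after 5 min.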
FBPA Giardia inh: inhibitors of Giardia lamblia fructose-1,6-bisphosphate aldolase | A8B2U2 | purified Giardia FBPA | Potency, µM (highest dose often 59.6 µM), for inactives: at the highest dose activity, negative = inhibition, usual class: inhibitors | actives 0.71% (n = 290,000); also: % is scaled to controls: 0 for no effect and ±100 for the full control effect; nearly all actives have a fitted effect of over 55% in size
Target sequence (A8B2U2 whole entry, looked up): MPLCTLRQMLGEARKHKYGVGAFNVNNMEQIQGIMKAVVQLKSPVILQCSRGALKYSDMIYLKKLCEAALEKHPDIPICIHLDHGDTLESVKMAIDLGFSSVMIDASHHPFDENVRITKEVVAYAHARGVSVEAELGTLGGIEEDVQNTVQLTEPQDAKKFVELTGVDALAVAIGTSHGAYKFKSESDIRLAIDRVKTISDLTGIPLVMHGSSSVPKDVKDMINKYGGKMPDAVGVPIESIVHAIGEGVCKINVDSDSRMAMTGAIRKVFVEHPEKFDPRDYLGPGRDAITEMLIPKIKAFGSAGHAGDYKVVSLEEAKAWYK
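40 nM FBPA preincubated 10 min at RT with compound (up to 57.5 uM final), then substrate plus GAPDH/TPI/NAD/arsenate coupling and diaphorase/resazurin added. Fluorescence read after 20 min at RT, 525/598 nm.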
SARS PLpro yeast: blocks SARS-CoV papain-like protease in a yeast assay | S. cerevisiae expressing SARS-CoV PLpro, growth rescue | Potency, µM (top dose mostly 32.9 µM), for the others: at the top dose activity, positive = growth rescue, actives largely listed as activators | actives 0.19% (n = 330,000) | AID 485353; calls by dose curve; also: 0% is about no effect; nearly all actives have a fitted effect of over 55% in size
Tb PYK inh: inhibitors of Trypanosoma brucei pyruvate kinase; TbPYK enzyme, Kinase-Glo Plus ATP luminescence, 45 min; Potency, µM (top dose mostly 76.8 µM), for the others: at the highest dose activity, negative = inhibition, most hits filed as inhibitors; actives 0.12% (n = 410,000); also: % is scaled to controls: 0 for no effect and ±100 for the full control effect; nearly all actives have a fitted effect of over 50% in size
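Screened from lowest to highest concentration, compounds were pinned into TbPYK/substrate mixtures, and ADP (130 uM final) was added. Plates sat at room temperature for 45 min prior to Kinase-Glo Plus detection by luminescence.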
Starred values were filed as active, the others as inactive; ? = inconclusive; / = no result given; ! = a repeat was not active; [ ] = another dose, or the depositor's remark. Unless noted, calls follow the shape of the dose curve; as a rule, active = well fitted curve in the direction sought with a large enough effect; inconclusive = small, poorly fitted or top-dose-only effect, or another doubt; inactive = no such curve, though single readings can be large; an effect the other way counts as inactive or inconclusive. Potency is read from the fitted curve at half-maximal effect.

SMILES	LmPK inh	RE007 growth inh	FBPA Giardia inh	SARS PLpro yeast	Tb PYK inh
COC(=O)CNc1c(-c2ccccn2)nc2ccc(Br)cn12	16µM*	-16%	-14%	-2%	-5%
Clc1ccc(-c2nc3ccccc3[nH]2)cn1	25µM*	-17%	?	-3%	-9%
CC(C)Nc1nc2c(-c3cccc(Br)c3)nnn2c2ccccc12	/	/	/	/	2%
Cc1[nH]n(-c2ccc([N+](=O)[O-])cc2)c(=O)c1C=NCCN1CCN(C(=O)C(C)C)CC1	14µM*	?	4%	-9%	-10%
CCCCCC(O)CCc1n[nH]c(=S)n1-c1ccccc1 (stereo unspecified)	?	0%	-2%	0%	4.5µM*
CCc1ccc(CNc2ccc(O)cc2)cc1	-1%	-3%	4µM*	?	2%
CCCCC(F)(F)[C@@]1(O)CC[C@H]2[C@H](CC(=O)[C@@H]2CCCCCCC(=O)O)O1	/	/	/	/	1%
Cc1ccccc1C(=O)Oc1cc(-c2ccc3c(c2)OCO3)cc(=O)c2c(C)oc(C)c12	/	/	/	/	0%
COc1cc(C2C=C(C34CC5CC(CC(C5)C3)C4)NC(=S)N2)cc(OC)c1OC (stereo unspecified)	8%	-13%	-1%	12%	-10%
CCCc1cc(-c2n[nH]c(=S)n2C(C)c2ccccc2)cs1 (stereo unspecified)	22µM*	4%	0%	22µM*	-41%
COc1ccc(C(=O)Nc2nc3nc(C)c(Cc4ccccc4)c(=O)n3[nH]2)cc1OC	/	/	/	/	-4%
COc1ccc(Cl)cc1NC(=O)CCC(=O)N1CCOc2ccccc21	/	/	/	/	4%
OCC(O)C(O)[C@H](O[C@H]1OC(CO)C(O)C(O)C1O)[C@H](O)CO (stereo partly specified)	/	/	4%	/	/
Cn1cccc1/C=N/n1c(-c2ccc(Cl)cc2)n[nH]c1=S	-15%	13%	30%	-1%	?
O=[N+]([O-])c1cc(Cl)c2cccnc2c1O	1%	?	-19%	-3%	-4%
CCCS(=O)(=O)N1CC(=O)N(c2ccc(C)c(Cl)c2)C(C)(C(=O)NC2CCCCCC2)C1 (stereo unspecified)	/	/	/	/	-14%[15.4 µM]
COc1ccc(-c2nc(CSc3nncn4c3cc3oc(C)cc34)c(C)o2)cc1	/	/	/	/	6%
O=C(CSc1ccc(-c2ccco2)nn1)c1ccc(F)cc1	-8%	-11%	-25%	-7%	20µM*
CCCNC(=O)c1ccc2c(c1)N=C(C)c1c(C)ccc(C)c1S2	/	/	/	/	0%
O=C(/C=N/O)NCCCCNC(=O)/C=N/O	/	/	-7%[12.9 µM]	/	/
CCOC(=O)CC(=O)CSc1nc2ccc(C)cc2cc1C#N	20µM*	-11%	-17%	2%	?
Oc1ccccc1C1Nc2cccc3cccc(c23)N1	-1%	-7%	-30%	-11%	-10%
COC(=O)C1=C(C)NC(C)=C(C(=O)O[C@H]2CCN(Cc3ccccc3)C2)C1c1cccc([N+](=O)[O-])c1 (stereo partly specified)	/	/	/	/	-7%
CCOc1ccc(-c2cc(CCCC(=O)NCCc3ccc(SC)cc3)no2)cc1	/	/	/	/	-1%
O=c1cc(-c2ccccc2O)oc2cc(O)ccc12	/	/	-1%	/	/
SMILES	LmPK inh	RE007 growth inh	FBPA Giardia inh	SARS PLpro yeast	Tb PYK inh
COc1cccc(C2NC(=S)NC3=C2CCc2ccccc23)c1 (stereo unspecified)	3%	9%	16µM*	27%	-11%
COc1cc(N=c2ssnc2Cl)c(OC)cc1Cl	-4%	?	?	-2%	11µM*
CCOc1ccccc1CNc1ccc(O)cc1	-3%	-11%	11µM*	1%	5%
CCCn1ccc2c(OCC(=O)Nc3cc(C)ccc3C)cccc2c1=O	/	/	/	/	-1%
Cc1cccc(C)c1OCC(O)Cn1c2ccccc2c2ccccc21 (stereo unspecified)	3%	35µM*	-17%	-31%	0%
COc1ccc2nc(N(CCN(C)C)C(=O)c3ccc4ncsc4c3)sc2c1	/	-15%	/	/	-29%
Cc1ccc2c(c1)C(=C(C#N)C#N)C(=O)N2CCN1CCOCC1	-4%	-9%	3.2µM*	-4%	1%
CCCC1CC(CSC(=N)N)OC1=O (stereo unspecified)	0%	-6%	3%	14µM*	-16%
CSc1ncc(Cl)c(C(=O)Nc2c(C(=O)c3ccc(Cl)cc3)oc3ccccc23)n1	/	/	/	/	2%
O=C(Nc1ccc2c(c1)OCO2)c1noc2c1CCCC2	-21%	5µM*	-22%	1%	-11%
CN(C)c1cccc2c1c(NC(=O)c1ccc(Cl)cc1)nn2C	-3%	6%	18µM*	-2%	-14%
CCOc1ccc(C2C(C(=O)/C=C/c3ccco3)=C(O)C(=O)N2CCN2CCOCC2)cc1OC (stereo unspecified)	7%[11.5 µM]	6%	7.9µM*	5%	-13%
COc1ccc2nc(N(Cc3cccnc3)C(=O)C3CCCCC3)sc2c1	/	/	/	/	-6%
Cc1ccc(-c2nc3n(n2)Cc2ccccc2-3)cc1	7.9µM*	?	-17%	-33%	-21%
Cc1ccc(-c2n[nH]c(=S)n2/N=C/c2cccn2C)cc1	7.9µM*	4%	/	7%	5µM*
CCOC(=O)c1c(Oc2ccc(OC)cc2)nnc(-c2ccccc2)c1-c1ccccc1	/	/	/	/	3%
Cc1nn2c(=O)cc(COC(=O)Cc3ccccc3)nc2s1	/	/	/	/	-4%
Cc1cc(C)c(S(=O)(=O)NCC23C=CC(O2)C2C(=O)N(c4ccccc4)C(=O)C23)c(C)c1 (stereo unspecified)	3%	22µM*	/	-30%	-20%
Cc1cccc(-c2c3c(=O)n(C)c(=O)n(C)c3c3c(C)nc4ccccc4n23)c1	/	/	/	/	-1%
CN1CCN(C(=O)c2sc(=S)n(-c3ccccc3)c2N)CC1	-4%	2%	5.6µM*	4%	?
Cc1ccsc1/C=N/Nc1nc(=O)[nH]nc1C	?	13µM*	?	-3%	?
CCOc1ccccc1NC(=O)C1CCN(S(=O)(=O)c2cccs2)CC1	/	/	/	/	2%
CCCCn1c(SCC(=O)c2ccc(O)c(O)c2)nc2ccsc2c1=O	0%	10%	?	?	-5%
N#Cc1cccc(NC(=O)CCNS(=O)(=O)c2ccc3c(c2)CCN3C(=O)C2CC2)c1	/	/	/	/	2%
O=C(CSc1ccc(-c2ccco2)nn1)NCc1ccc(F)cc1	-1%	-15%	4%	15%	4%
OCCCNCc1ccc(Cl)cc1Cl	-2%	-8%	0%	1%	-9%
C=C1CCC(O)C/C1=C/C=C1\CCC[C@]2(C)[C@@H]([C@H](C)/C=C/[C@H](C)C(C)C)CC[C@@H]12 (stereo partly specified)	/	/	/	/	-4%
COc1ccc(NC(=O)CSc2ncc3c(n2)-c2cc(Cl)ccc2N(Cc2ccccc2F)S3(=O)=O)cc1	/	/	/	/	-7%

Compound activity deposited in PubChem by National Center for Advancing Translational Sciences (NCATS).
